The supplement of paper PMC6555819

Tested on: VDR:RXRa (NR concentration 270 nM, RXRa partner concentration 90 nM)
Assay: PBM binding z-score (relative to random genomic background probes); higher = stronger binding; sequences stand for … in GC…GCGATTGACAGCGTAGAATGAAGG
Description: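 Protein-binding microarray (Agilent 4x180K custom design, double-stranded 60-nt probes: 5' GC cap, 34-nt variable region, 24-nt constant primer region; full probe sequence given). Purified or IVT nuclear receptor:RXRα heterodimers (3:1 NR:RXRα, mostly 270:90 nM) or homodimers were incubated for 1 h in PBS with 2% milk and no ligand, then detected with Alexa488 antibodies. Fluorescence from o1-orientation probes (~5 replicates averaged) was converted to z-scores against 500 random hg19 background probes. Variable regions are seed direct-repeat (DR0–DR5) sites, all their single-nucleotide variants and half-site ablations.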

Row | Sequence | PBM binding z-score
1 | GCTAGCAGGCAATTTGGGTCACTCAATGACGGGC | 0.222
2 | CAAACTAGGTCACCGGAAGGTCAAAGTCCGCATG | 6.25
3 | TTACCAAGGTGAAAGGTCGTTAATGCACGCCTTG | 2.95
4 | ACAGACAGGTGTGTGAAGGTAACTCAGCTGGACG | -0.572
5 | CCTACTGGGGCATCAGGTCATTGATATCAACGTT | 1.85
6 | TCTGCTCGGTCAACGATGGTCAGCTAATCTGCTA | -0.245
7 | ATCGAAAGGTCGAGGTGAGTATGGAGAAAGGGAA | 2.59
8 | CAGCCTAGGTCAGGGCCGGTATAGGAGGAACGTT | 0.178
9 | CTTACTGGGCCACGAAAGGTCATTGATTCAGTGA | 4.64
10 | CAAACTAGGTCAAGAGGTCAAAATCCGCTTCCCG | 5.85
11 | GATACAGGGTCACGGCCAGAGTACGCGTATTGAT | 5.4
12 | ACAGACATGTGATGAAGGTAACTCAGGCTATCAT | -0.214
13 | ATATGTAGGTCACATCCGGGTCATTCAGGCTATG | 6.03
14 | CAAACTAGGTCACGAAAGGTCAAACTCGAATGAC | 7.13
15 | ACTTACGGGTCAACGAGGCTATAGCACGCGTATA | 6.74
16 | TCTATTAGTTGGAGGGCAACCGACGAGTCCGTTT | 1.27
17 | TGAATGAGGTTATAAAATCAGGGAACGTTGCAAA | 0.918
18 | TCTAGTTGGTCACGGAGGTGACACACGACGGGTA | 1.59
19 | TCGAGTAGGTTGGGGGCATTCAGAATGGCGTCGA | 2.65
20 | TAGCCTAGGTCATTCAGGGGCCAGTATTGAAAGC | 3.18

Row | Sequence | PBM binding z-score
21 | CCTCGGAGGACAACAGGAGGTCCGAGCTGCCAGA | -0.665
22 | CAAACTAGGTCAAGGTCAAAGGCGGTTTGTGCCA | 4.87
23 | TCGAGTAGGTTAGTGGGGGCATTCAGCCAACATA | 5.48
24 | CCAGACAGGTGAAAGCTAACTCAGTCTGGTACGC | -0.274
25 | TCTCGGAGGACACGAAGGGTCAGAGCTCGACATC | 1.91
26 | CCTAGCAGGCCAGAGTCACTCAAGCATTTCGCTT | -0.665
27 | TCTTCTAGATCAACAGGAGGTTAAGAAAGATCGA | 0.728
28 | TTACCAAGGTGAGCTGATGTCGTTGATCCAACTC | -0.0183
29 | CCTAGTTGGTTAAGGTCACACACGCTATAGGTAC | 4.4
30 | CGAACTAAGTCAGAACAGGACAGTGAAGGATGAT | -0.25
31 | AATACAGGGTCATCGTAGGCGAGAGTACGCACAG | 5.01
32 | TCTTGTAGATCAAAGGTTAGGAAAGCCGAAGCCT | 0.697
33 | TGAATGAGGATATAAGATCAGGGAACGTTGCAAA | -0.113
34 | GTACCAAGGTGAATTGGTCGTTGATGAGTAGGCG | -0.409
35 | ATCTCTAGGTAACAAGTTCAGTGACAGAGAGGAC | 1.97
36 | TCTGCTAGGTCAGTTGGTCATCTAACGAGCTGCC | 0.463
37 | GCTTACGGGTCAAAGGTTATACCATGAATAGAAT | 5.75
38 | GCTGCTAGGTCAGGTTGGTCAGCTCACGGGTACG | 0.52
39 | CCTACTGTGCCACGAAAGGTCATTGATTCAGTGA | 4.38
40 | ACAGACAGGTGATGAAGGTGACTCAGGCTATCAT | 0.516
